This is a sample that favours compounds with a hit; in the whole collection about 0.93% have one here.
MEP2 TOR yeast – alters MEP2-GFP fluorescence in TOR pathway yeast screen | S. cerevisiae MEP2-GFP strain, flow cytometry GFP, 3 h; 100% = DMSO control level | GFP response vs DMSO, % at 10 µM | 330,000 compounds, 0.51% hits | AID 2016;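 active = GFP response versus DMSO above a set limit, roughly screen mean plus 3 SD, cut at about 180% in these data; inconclusive = fewer than 70 cells counted for a yeast strain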;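 also: median GFP fluorescence of the barcode-gated MEP2-GFP cells per well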
LAP4-GFP MLPCN – yeast TOR pathway LAP4-GFP modulation. GFP response vs DMSO, % at 10 µM. AID 2023. 320,000 compounds, 0.34% hits. S. cerevisiae LAP4-GFP multiplex, flow cytometry GFP, 3 h; median GFP as percent of DMSO wells;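 active = GFP response vs DMSO above a set limit, about the screen mean plus 3 SD, cut at about 150% in these data; inconclusive = under 70 cell events counted for the yeast strain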
AGP1 TOR yeast – modulators of TOR pathway AGP1-GFP in S. cerevisiae. S. cerevisiae AGP1-GFP multiplex flow cytometry, 3 h; GFP as percent of DMSO wells. GFP response vs DMSO, % at 10 µM. 320,000 compounds, 0.02% hits;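 active = GFP response relative to DMSO above a set limit, near screen average plus 3 SD, cut at about 150% in these data; inconclusive = fewer than 70 cells counted for the yeast strain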;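 also: median GFP channel fluorescence of the gated AGP1 strain per well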
RPL19A-GFP yeast – yeast TOR pathway RPL19A-GFP modulation | S. cerevisiae RPL19A-GFP strain, flow cytometry, 3 h; active compounds read low | percent response vs DMSO, % at 10 µM | 330,000 compounds, 0.3% hits;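 active = percent response vs DMSO below 50%; inconclusive = fewer than 70 events counted for the yeast strain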;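 also: median channel GFP fluorescence of the barcoded RPL19A-GFP strain; ratio of sample median GFP to plate DMSO average so 100% = DMSO; lower means less RPL19A-GFP as with rapamycin TOR inhibition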
CIT2 TOR yeast – alters CIT2-GFP fluorescence in TOR pathway yeast screen; GFP response vs DMSO, % at 10 µM; S. cerevisiae CIT2-GFP strain, flow cytometry, 3 h; 100 means same as DMSO wells; AID 2029; 320,000 compounds, 0.065% hits;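 active = GFP response relative to DMSO above a set limit, near the screen mean plus 3 SD, cut at about 150% in these data; inconclusive = Fewer than 70 cells measured for a yeast strain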;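 also: ratio of well median GFP fluorescence to mean of DMSO wells on the plate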
The depositor's hits bear a star; u = inconclusive; x = no result shown; [ ] = dose if it differs, or a comment.

SMILES	MEP2 TOR yeast	LAP4-GFP MLPCN	AGP1 TOR yeast	RPL19A-GFP yeast	CIT2 TOR yeast
O=C(CSc1ccccc1)N1CCc2ccccc21	100.0	121.0	100.0	97.0	98.0
Cc1ccc(C(=O)N2c3ccccc3NC(=O)C2C)cc1 (stereo not given)	247.5*	212.3*	101.6	103.2	x
Cn1ccnc1SCC(=O)Nc1ccc2nc(SCC(=O)NC3CC3)sc2c1	280.3*[may fluoresce violet]	90.5	u	x	u
O=C(Nc1cccc([N+](=O)[O-])c1)C1COc2ccccc2O1 (stereo not given)	99.5	98.5	97.1	98.8	96.1
CC(=O)c1ccc(S(=O)(=O)N2CCCCC2C(=O)O)cc1 (stereo not given)	102.2	93.7	101.6	102.9	96.6
Cc1[nH]c2ccccc2c1/C=N/NC(=O)Nc1ccccc1	87.8	125.8	u	23.7*[may fluoresce violet]	u
COc1ccc(NC(=O)CCC(=O)NCCO)cc1	290.9*[may fluoresce violet]	101.6	21.8	59.3	u
O=C(NC(Cc1ccccc1)C(=O)O)/C(=C/c1ccccc1)NC(=O)c1ccco1 (stereo not given)	219.7*[may fluoresce violet]	65.9	u	21.8*[may fluoresce violet]	u
Cc1ccc(/C=N/NC(=O)c2ccccn2)s1	200.0*	140.2	105.8	81.4	109.9
O=C(Cc1ccc(Cl)cc1)Nc1ccc(NC(=O)c2ccccc2)cc1	96.3	99.2	105.3	101.2	103.7
Cc1cccc(OCC(=O)NCCNC(=O)c2ccccn2)c1	u	u	u	31.1*[may fluoresce violet]	u
O=[N+]([O-])c1ccc(O)c(NC(=S)Nc2ccccc2)c1	312.6*[may fluoresce violet]	77.6	21.5	89.8	u
COc1ccc(NC(=S)N2CCC(C(O)(c3ccccc3)c3ccccc3)CC2)cc1	98.8	96.2	99.8	107.1	101.1
O=C(NCCS(=O)(=O)NCC1CCCO1)c1ccccc1 (stereo not given)	106.7	98.6	105.8	104.5	101.4
N=c1c(C(=O)NCCN2CCOCC2)cc2c(=O)n3ccccc3nc2n1Cc1ccc(F)cc1	139.9	79.8	15.0	27.7*[may fluoresce violet]	u
COc1cccc(CNC(=O)CCN2C(=O)[C@@H]3Cc4ccccc4CN3C2=O)c1	104.6	88.1	96.4	97.9	118.3
Nc1nc(NCCc2ccccc2)nc(NCc2ccccc2)c1[N+](=O)[O-]	105.1	97.9	93.5	101.6	97.5
Cc1ccccc1NC(=O)C1CCN(c2cc(-c3ccccc3)nc3ncnn23)CC1	256.5*[may fluoresce violet]	61.4	u	60.0	u
Cc1ccccc1CN(c1ccc(C(N)=O)cc1)S(C)(=O)=O	309.9*[may fluoresce violet]	101.7	u	16.7*[may fluoresce violet]	u
CC(=O)N1CCC(=NNC(=O)c2cc3ccccc3cc2O)CC1	117.2	83.3	16.5	41.6*[may fluoresce violet]	u
O=S(=O)(/N=C(/c1ccccc1)N1CCOCC1)c1ccc(F)cc1	231.5*[may fluoresce violet]	79.3	u	36.6*[may fluoresce violet]	u
O=C(c1ccccc1Cl)N1CCC(N2CCC(C(=O)N3CCCC3)CC2)CC1	97.6	85.1	95.8	97.1	93.0
Cc1ccc(NC(=S)N/N=C/c2c(C)[nH]c3ccccc23)cc1	96.1	183.8*	63.9	67.4	120.0
CCc1ccc2nc3nc(C)cc(C)c3c(N)c2c1	384.5*[may fluoresce violet]	80.3	u	32.1*[may fluoresce violet]	u
Nc1cc(N)nc(SCC(=O)N2CCc3ccccc32)n1	175.4*	108.3	x	79.8	98.8
SMILES	MEP2 TOR yeast	LAP4-GFP MLPCN	AGP1 TOR yeast	RPL19A-GFP yeast	CIT2 TOR yeast
O=C(O)c1ccc([N+](=O)[O-])c2c1C(=O)c1ccccc1C2=O	101.9	94.3	106.4	103.1	95.7
COc1cccc(NC(=O)/C=C/c2ccc([N+](=O)[O-])cc2)c1	193.1*	113.2	20.8	70.4	105.5
CC1(C(=O)N2CCC(CC3CC(c4cccc(Br)c4)=NO3)(C(=O)NCC3CCCCC3)CC2)CC1 (stereo not given)	86.8	114.2	78.7	93.0	84.8
COc1ccc(C)cc1NC(=O)C/C(C)=N/NC(=O)Cc1cccc2ccccc12	u	70.9	u	34.6*[may fluoresce violet]	u
COCCN(C(=O)Cn1c(C(F)(F)F)nc2ccccc21)c1c(N)n(Cc2ccccc2)c(=O)[nH]c1=O	98.7	72.0	82.2	95.2	90.2
O=C(N=Nc1c(O)[nH]c2ccccc12)c1ccco1	492.9*	196.6*	152.2*	68.4	108.4
O=C(N/N=C/c1cccs1)c1ccccn1	96.6	96.2	96.9	94.1	99.5
COc1ccc2c(C(F)(F)F)cc(=O)oc2c1C	106.8	94.4	96.4	95.1	97.5
